Rows were chosen to be rich in hits. Some 0.92% of all compounds tested hit in one or more screens of this group.
FadD28 FP inh: blocks FadD28 binding to the bisubstrate probe; fluorescence polarization; inhibition, % at 12.5 µM; 360,000 tested, 0.22% active; in the data active means inhibition above about 8.5%, passing the limit was not always enough
Mtb UGM inh: inhibitors of M. tuberculosis UDP-galactopyranose mutase. purified UGM, fluorescence polarization probe displacement. 320,000 tested, 0.06% active. inhibition, % at 10 µM; in the data active means inhibition above about 10%, passing the limit was not always enough
RecA splice inh: Mtb RecA intein splicing inhibition. 290,000 tested, 0.75% active. P9WHJ3. cell-free RecA intein splicing, fluorescence. inhibition, % (no concentration beside the values); in the data active means inhibition above about 30%;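 further: 0% = vehicle wells and 100% = reference inhibitor control wells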
Rv3671c inh: inhibits the M. tuberculosis serine protease Rv3671c; P9WHR9; inhibition, % at 5.96 µM; 320,000 tested, 0.048% active; in the data active means inhibition above about 38%;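 further: extracellular domain of Rv3671c used as enzyme; 0% = enzyme with DMSO and 100% = no enzyme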
Target sequence (P9WHR9 whole entry, looked up, the tested form may be a part): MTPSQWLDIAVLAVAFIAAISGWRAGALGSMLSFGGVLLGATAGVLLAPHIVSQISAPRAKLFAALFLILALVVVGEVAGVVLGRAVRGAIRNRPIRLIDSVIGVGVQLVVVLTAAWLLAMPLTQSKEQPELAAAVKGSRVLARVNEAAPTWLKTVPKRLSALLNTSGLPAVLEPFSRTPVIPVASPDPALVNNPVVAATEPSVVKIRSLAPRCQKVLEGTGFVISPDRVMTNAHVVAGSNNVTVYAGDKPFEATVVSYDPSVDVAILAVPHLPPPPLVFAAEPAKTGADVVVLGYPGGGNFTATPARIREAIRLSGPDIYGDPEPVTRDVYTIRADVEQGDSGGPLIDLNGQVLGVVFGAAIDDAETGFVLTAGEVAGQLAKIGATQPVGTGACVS
Mtb hypoxia inh: Mtb hypoxia fluorescent reporter inhibition | M. tuberculosis hypoxia-regulated fluorescent reporter, fluorescence | fluorescence inhibition, % (test concentration not listed) | 300,000 tested, 0.1% active | AID 1159583; in the data active means fluorescence inhibition mostly above about 23%, no sharp cut-off; inactive means mostly below about 17%
GFP chromo cs: counter-screen GFP chromophore formation inhibition | shares compounds with RecA splice inh | cell-free GFP chromophore formation, fluorescence | EC50, µM | 2,100 tested, 83% active | AID 434968; call rule not given here
An asterisk follows results filed as active; ? = inconclusive; . = no result shown.

SMILES | FadD28 FP inh | Mtb UGM inh | RecA splice inh | Rv3671c inh | Mtb hypoxia inh | GFP chromo cs
CC1(C)OC2CC3C4CC(F)C5=CC(=O)CC[C@]5(C)C4C(O)C[C@]3(C)[C@]2(C(=O)CO)O1 (stereo not given in full) | . | . | . | . | -6 | .
C/C(CC(=O)Nc1ccc(F)cc1)=N\NC(=O)COc1ccccc1 | -3 | 2 | 66* | -1 | . | 22*
CC(Cc1ccccc1)[N+]([O-])=Cc1ccc(C(F)(F)F)cc1 (stereo not given) | . | . | . | . | 25 | .
C/C(=N\NC(=O)c1ccncc1)c1cc2ccccc2oc1=O | -4 | 1 | 93* | 2 | . | 15*
CCCCCCCCCCCCCCCCn1cc[n+](C)c1 | 49* | 0 | 48* | 13 | 12 | 12*
COc1ccc(N/C=C2\CCc3ccccc3C2=O)cc1 | 0 | 1 | 71* | -15 | 7 | 19*
COc1ccc(C2CC(=O)C=C(c3cc(C)ccc3F)C2)cc1 (stereo not given) | . | . | . | . | 13 | .
O=C(CCl)N(c1ccccc1)c1c[nH]c2ccccc12 | -1 | 0 | 82* | -3 | . | 8.3*
COCc1[nH]nc2c1C(c1ccccc1Cl)C(C#N)=C(N)O2 (stereo not given) | -6 | -1 | 24 | -5 | 7 | .
CC(=NNC(=O)c1ccncc1)c1cc2ccccc2oc1=O | . | . | . | . | -2 | .
[O-]C1=N/[N+](=C/c2ccc(Cl)cc2)CC1 | -2 | 0 | 73* | -4 | . | 29*
CS(=O)(=O)c1ccc(C(=O)OCc2nnc(-c3ccc(Cl)cc3)o2)cc1[N+](=O)[O-] | -2 | -3 | 67* | -10 | 4 | 6.8*
CC(=O)N1C(Cc2ccccc2)C=C[C@]1(C)C(=O)NCc1ccccn1 (stereo not given in full) | . | . | . | . | 9 | .
COC(=O)C1=C(C)NC(=S)NC1c1ccc(OC(=O)c2ccco2)cc1 (stereo not given) | -2 | -1 | 31* | 13 | -5 | >38
CCOC(=O)c1nn(-c2ccc(F)cc2)c(=O)c2c(N)scc12 | 0 | 1 | 22 | -8 | 2 | .
Cc1ccc(Sc2oc(/C=N/n3cnnc3)cc2Br)cc1 | -4 | -1 | 62* | 0 | . | 35*
O=C1C(Cl)=C(N2CCOCC2)C(=O)N1c1cccc(Cl)c1 | -2 | 1 | 84* | -11 | 0 | 2.8*
O=C1C(Cl)=C(NCc2cccnc2)C(=O)c2ccccc21 | -2 | 2 | 76* | -76 | 0 | 9.4*
Cn1nnnc1Sc1ncnc2scc(-c3ccc(Cl)cc3)c12 | -5 | 5 | . | -2 | . | .
Cc1ccc(-c2cc(-c3ccccc3)nc(Cl)n2)cc1 | -1 | 1 | 2 | -10 | 10 | .
CC(C)c1[nH]nc2c1C(c1ccco1)C(C#N)=C(N)O2 (stereo not given) | -3 | 2 | 64* | 5 | 3 | 29*
COc1ccc(-c2cc(C(=O)O)c3c(C)nn(-c4ccccn4)c3n2)cc1 | . | . | -5 | 4 | . | .
O=S(=O)(N=C(NS(=O)(=O)c1ccccc1)c1ccccc1)c1ccccc1 | . | . | . | . | 6 | .
Cc1ccc(SCc2[nH]nc3c2C(c2ccc(C)o2)C(C#N)=C(N)O3)cc1 (stereo not given) | -1 | 5 | 37* | -43 | 2 | >12
O=[N+]([O-])c1cnccc1Nc1cccc(F)c1 | -5 | 0 | 3 | -3 | 4 | .
SMILES | FadD28 FP inh | Mtb UGM inh | RecA splice inh | Rv3671c inh | Mtb hypoxia inh | GFP chromo cs
Cc1ccc(C(=O)NN=Cc2ccc(-c3cccc(C(F)(F)F)c3)o2)cn1 | . | . | . | . | 7 | .
COc1ccc(C(=O)NCCc2ccc(Cl)cc2)cc1S(=O)(=O)N1CCCCC1C (stereo not given) | 7 | -1 | . | -1 | . | .
CC(C)(C)c1[nH]nc2c1C(c1ccsc1)C(C#N)=C(N)O2 (stereo not given) | -3 | 1 | 27 | -12 | 4 | .
N#CCCn1cc(C=C2NC(=S)N(c3ccccc3)C2=O)c(-c2ccc(-c3ccccc3)cc2)n1 | . | . | . | . | 3 | .
CCc1[nH]nc2c1C(c1ccsc1)C(C#N)=C(N)O2 (stereo not given) | -2 | 0 | 77* | 4 | 6 | 26*
Cc1cc(C(=O)CN2C(=O)c3ccccc3C2=O)c(C)n1C1CC1 | 1 | -5 | 98* | -6 | 9 | >38
CCN(CC)S(=O)(=O)c1ccc(N2CCN(S(=O)(=O)c3ccccc3C#N)CC2)nc1 | 0 | . | 32* | 3 | . | >38
O=C(NN=Cc1ccc(O)cc1)c1cc(C23CC4CC(CC(C4)C2)C3)[nH]n1 | . | . | . | . | 9 | .
CC(NC(=O)Cn1ncc(Cl)c(Cl)c1=O)C12CC3CC(CC(C3)C1)C2 (stereo not given) | -4 | -1 | 49* | 0 | 8 | ?
Cc1cc(Nc2cccc([N+](=O)[O-])c2)c2cccc(C)c2n1 | 1 | -1 | . | 3 | 3 | .
